Source: PubChem BioAssay (The Scripps Research Institute Molecular Screening Center)
Rows were chosen to be rich in hits. Some 1.9% of all compounds tested hit in one or more screens of this group.
LYPLA2 counter: counter-screen for PME1 inhibitors: inhibitors of human LYPLA2. O95372. inhibition, % at 5.9 µM. 0.38% of 320,000 active. recombinant LYPLA2, FP-Rh probe fluorescence polarization;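 active = inhibition above the screen-wide mean plus 3 SD, limit set per campaign, cut at about 26% in these data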;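 also: 0% = LYPLA2 with DMSO and 100% = wells lacking LYPLA2 enzyme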
Fam108B inh: blocks mouse Fam108B hydrolase in RBBP9 counter-screen | recombinant Fam108B, FP-Rh probe fluorescence polarization | inhibition, % at 9.51 µM | 0.33% of 300,000 active;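 active = inhibition above the screen mean inhibition plus 3 SD, computed separately per campaign, cut at about 18% in these data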;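 also: inhibitors lower polarization as less probe binds the enzyme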
LYPLA1 inh: counter-screen for PME1 inhibitors: inhibitors of human LYPLA1 | O75608 | recombinant LYPLA1, FP-Rh probe fluorescence polarization | inhibition, % at 5.9 µM | 0.16% of 320,000 active | AID 2174;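 active = inhibition above the mean of all tested compounds plus 3 SD, set per campaign, cut at about 14% in these data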;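 also: inhibitors block serine hydrolase probe labeling of LYPLA1 so polarization falls; 0% = enzyme with DMSO and 100% = wells lacking LYPLA1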
PME-1 primary: PME-1 (human) inhibition; recombinant PME-1, FP-Rh probe fluorescence polarization; 0.53% of 320,000 active; Q9Y570; inhibition, % at 5.9 µM;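 active = inhibition above the campaign mean of all compounds plus 3 SD, cut at about 26% in these data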;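 also: competitive labeling of PME-1 active site by serine hydrolase directed probe; 0% = PME-1 with DMSO and 100% = wells lacking PME-1 enzyme; inhibitors block probe labeling so polarization falls and inhibition rises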
GSTO1 counter: blocks human GSTO1 in RBBP9 counter-screen; P78417; recombinant GSTO1, activity-based probe fluorescence polarization; inhibition, % at 5.96 µM; 1.1% of 300,000 active;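 active = inhibition above the campaign mean inhibition plus 3 SD, cut at about 35% in these data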;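 also: 0% = GSTO1-1 with DMSO and 100% = wells lacking GSTO1-1 enzyme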
PREPL inhibitor: human PREPL enzyme inhibition; inhibition, % at 5.96 µM; recombinant PREPL, fluorescence polarization activity-based probe; 0.68% of 320,000 active; in the data active = inhibition above about 43%;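 also: 0% = enzyme with DMSO and 100% = wells lacking enzyme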
Target sequence (Q4J6C6 whole entry, looked up): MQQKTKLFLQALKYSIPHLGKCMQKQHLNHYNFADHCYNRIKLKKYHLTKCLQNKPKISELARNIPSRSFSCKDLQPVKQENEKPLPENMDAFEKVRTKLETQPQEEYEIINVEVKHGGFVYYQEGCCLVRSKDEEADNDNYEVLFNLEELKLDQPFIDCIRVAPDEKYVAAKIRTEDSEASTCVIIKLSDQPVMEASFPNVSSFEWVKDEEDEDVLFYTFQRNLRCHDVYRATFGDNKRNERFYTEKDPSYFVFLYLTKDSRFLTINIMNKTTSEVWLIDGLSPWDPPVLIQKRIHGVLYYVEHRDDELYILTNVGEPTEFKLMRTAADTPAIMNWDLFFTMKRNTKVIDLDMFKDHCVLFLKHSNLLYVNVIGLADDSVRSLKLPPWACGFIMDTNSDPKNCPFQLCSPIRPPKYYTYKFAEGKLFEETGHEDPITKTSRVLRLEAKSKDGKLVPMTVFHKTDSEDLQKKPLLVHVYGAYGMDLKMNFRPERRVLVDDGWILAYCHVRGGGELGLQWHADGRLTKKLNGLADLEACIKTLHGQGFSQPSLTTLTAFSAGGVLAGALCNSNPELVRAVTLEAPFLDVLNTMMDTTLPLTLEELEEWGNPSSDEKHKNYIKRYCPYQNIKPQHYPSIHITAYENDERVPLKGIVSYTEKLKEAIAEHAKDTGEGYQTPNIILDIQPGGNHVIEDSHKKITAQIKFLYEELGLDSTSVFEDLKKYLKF
GSTO1 confirm: GSTO1 (human) inhibition, confirmation. 54% of 2,400 active. recombinant GSTO1, probe fluorescence polarization. inhibition, % at 5.96 µM. shares compounds with GSTO1 counter. AID 2176;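 active = inhibition above the primary screen's cutoff, its mean inhibition plus 3 SD, cut at about 35% in these data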;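 also: loss of polarization as inhibitors block binding of rhodamine sulfonate ester activity probe; 0% = GSTO1 with DMSO and 100% = wells lacking GSTO1 enzyme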
An asterisk follows results filed as active; . = no result shown.

SMILES	LYPLA2 counter	Fam108B inh	LYPLA1 inh	PME-1 primary	GSTO1 counter	PREPL inhibitor	GSTO1 confirm
O=S(=O)(c1ccc(Cl)cc1)c1cc(O)ccc1O	6.1	-4.0	-1.1	-1.0	61.2*	-2.8	2.4
O=C(NCc1cccnc1)NC1(C(F)(F)F)Oc2ccccc2O1	2.5	-0.7	3.2	7.0	41.4*	-0.8	2.4
CCOc1cc(/C=C2\C(=O)N(CCc3ccc(OC)c(OC)c3)C(C)=C2C(=O)OC)ccc1O	-10.7	0.8	0.9	-3.5	43.3*	15.5	-1.6
Clc1ccc(-c2nnc(SCc3nc(-c4ccccc4)no3)o2)cc1	-2.2	-6.2	-2.4	-3.6	40.0*	-21.3	46.0*
N#Cc1c(N(CCO)CCO)nc(N)c2c(N)nc3c(c12)CC(=O)N3CC1CCCO1 (stereo not given)	4.4	3.1	6.6	-5.2	32.1	14.3	.
CC(=O)NN1C(=O)/C(=C/c2ccc(Br)o2)SC1=S	-17.0	-4.9	-4.7	-17.1	64.4*	-20.7	77.7*
COc1ccc2ccccc2c1/C=N/NC(=O)c1sc(N)c(C#N)c1C	-11.8	-6.6	-7.7	3.7	0.3	15.8	.
C#CC(=O)N(c1ccc(OC)c(OC)c1)C(C(=O)NC1CCCC1)c1cccs1 (stereo not given)	-1.2	-3.6	1.3	3.8	48.0*	-6.8	51.9*
CS(=O)(=O)c1ccc(NC(=O)CCN2C(=O)NC3(CCCC3)C2=O)cc1	-4.2	.	-0.7	-5.6	.	1.7	.
CCOc1ccc(/C=C2\SC(=S)NC2=O)cc1OC	-4.4	-4.0	-0.5	-16.4	-8.3	9.7	.
CN(C1CCCCC1)S(=O)(=O)c1ccc(SCC(=O)C(C)(C)C)nc1	.	.	.	.	.	6.2	.
COc1cccc(NC(=O)NC2(C(F)(F)F)Oc3ccccc3O2)c1	-1.1	-5.7	-0.8	4.8	41.2*	7.8	3.4
Cc1cc(F)ccc1S(=O)(=O)NCC(c1ccc2c(c1)OCO2)N1CCOCC1 (stereo not given)	-7.0	-1.0	-1.1	-5.4	0.2	8.9	.
O=C(CN1CCC(c2nc3ccccc3s2)CC1)N1CCCCC1	9.4	-0.7	2.2	-0.2	7.0	15.1	.
C#CC(=O)N(c1cccc(OC)c1)C(C(=O)NC1CCCC1)c1cccs1 (stereo not given)	5.8	-2.6	1.0	-1.5	76.4*	-0.7	76.0*
COc1ccccc1OCc1cc(C(=O)NCc2ccc(N3CCCC3=O)cc2)no1	-2.3	3.4	-1.9	-1.9	0.6	18.7	.
C1=CC2=NC34CCCCC3CC3=C(CCCC3)N4C2=CC1=NC1CCCCC1 (stereo not given)	5.2	0.2	-0.5	8.9	76.3*	31.4	8.3
O=C(NCCO)c1ccc2nc(-c3ccco3)c(-c3ccco3)nc2c1	0.6	13.9	1.2	0.5	75.4*	16.9	56.6*
Cc1cccc(NC(=S)N2CCN(C(=O)c3ccco3)CC2)c1	1.1	3.6	1.6	5.8	3.5	14.7	.
O=C(O)c1[nH]c2ccccc2c1C(c1ccccc1)c1c(C(=O)O)[nH]c2ccccc12	-3.8	6.4	-4.6	-4.2	37.6*	-0.9	29.6
CC(=O)C(C(C)=O)c1c(Cl)c(O)c(O)c2c(C(=O)c3ccccc3)coc12	-1.5	-0.3	-1.5	7.4	57.9*	11.6	7.5
CCNc1ccc(Br)cc(C(=O)/C=C/c2ccc(Cl)cc2Cl)c1=O	6.0	1.0	-3.0	23.3	42.6*	14.2	6.8
COc1ccc([N+](=O)[O-])cc1NC(=O)c1ccc(Br)s1	-29.3	-44.0	-9.7	-28.4	-18.7	-8.2	.
Nc1nnc(-c2ccco2)s1	-1.9	2.1	-0.1	3.4	-8.5	4.0	.
N#Cc1ccccc1OCC(=O)Nc1c(C(=O)C2CC2)oc2ccccc12	-7.2	-4.3	-4.5	3.2	81.3*	-6.0	97.6*
SMILES	LYPLA2 counter	Fam108B inh	LYPLA1 inh	PME-1 primary	GSTO1 counter	PREPL inhibitor	GSTO1 confirm
O=C(COc1ccccc1[N+](=O)[O-])N/N=C/c1ccc(O)c([N+](=O)[O-])c1	-16.6	-8.5	-3.6	0.8	-3.9	-6.9	.
C[C@H]1NC(=O)[C@@]2(C)[C@@H](c3ccccc3)[C@H]3COc4ccccc4[C@@H]3N2C1=O	-2.5	.	2.0	4.9	.	13.1	.
O=C(N/N=C/c1ccc(O)c(O)c1)c1cccc(S(=O)(=O)N2CCCC2)c1	-3.8	3.5	-0.7	-8.0	67.2*	16.9	4.2
O=C(Cc1ccccc1Cl)NC1(O)C(=O)c2ccccc2C1=O	-1.2	1.2	-2.1	3.9	66.8*	19.7	67.2*
CCCCn1c(N)c(N(CCOC)C(=O)C(C)N2C(=O)c3ccccc3C2=O)c(=O)[nH]c1=O (stereo not given)	-2.5	1.4	-1.6	4.7	66.8*	2.1	8.8
CCOC(=O)CSc1nnc(CSc2nc3sc4c(c3c(=O)[nH]2)CCC4)n1C	9.2	1.8	-1.7	-1.4	-22.9	9.0	.
CCS(=O)(=O)N1Cc2ccccc2CC1C(=O)N(C)CC(=O)Nc1ccc(F)c(F)c1F (stereo not given)	0.8	-1.6	0.8	2.4	8.2	0.2	.
CC(=O)Nc1ccc(-c2cc(NC(C)=O)n(-c3ccccc3)n2)cc1	2.7	1.3	5.8	1.0	-5.7	-2.1	.
C=C(C)c1cccc(C(C)(C)NC(=O)Nc2ncccn2)c1	-7.6	5.4	-1.9	-9.4	38.7*	5.7	21.1
COc1ccc2nc(Nc3sc4c(c3C(N)=O)CCCC4)sc2c1	-4.5	3.6	-6.5	24.2	42.0*	33.2	24.7
O=C(CSc1nnc(-c2ccco2)o1)c1ccc([N+](=O)[O-])cc1	3.8	1.7	3.8	3.3	46.8*	26.5	24.4
Cc1cc(N=Cc2c(O)ccc3cc(Br)ccc23)no1	0.1	2.6	0.1	5.0	46.2*	2.7	23.3
O=[N+]([O-])c1ccc2[nH]c(O)c(N=NC(=S)Nc3cccnc3)c2c1	-6.8	4.9	1.1	5.1	41.7*	20.6	65.4*
CC(=O)NN1C(=O)/C(=C\c2ccc(Br)o2)SC1=S	-15.7	4.2	-12.8	-28.2	69.3*	-8.1	78.5*
Oc1c(C=NCc2ccccc2)sc2ccccc12	-2.0	-6.7	-1.4	1.7	4.8	16.0	.
Cc1cc2ncn(/N=C/c3ccc([N+](=O)[O-])s3)c2cc1C	-6.8	12.3	8.3	6.6	15.1	8.3	.
CCOC(=O)C1(C)C=C(Nc2ccc(OC)cc2)C(=O)N1c1ccc(OC)cc1 (stereo not given)	0.8	0.8	0.8	1.9	1.1	-3.6	.
Oc1ccccc1C=Nc1cccc2ccccc12	2.3	-2.4	0.3	7.1	22.0	-4.1	.
CNc1ccc(Br)cc(C(=O)/C=C/c2cc(OC)ccc2OC)c1=O	7.7	8.3	-1.1	18.4	40.0*	14.2	13.3
Cn1nc([N+](=O)[O-])c(C(C#N)c2nc3ccccc3n2C)c(Cl)c1=O (stereo not given)	6.0	9.7	11.1	20.2	62.6*	16.6	30.5
O=C(OCC(=O)N1CCN(c2ccccc2)CC1)C1=COCCO1	3.1	4.2	3.4	-2.9	67.1*	18.8	34.2
CCN(c1ccccc1)S(=O)(=O)c1cc(NC(=O)CSc2n[nH]c(=O)[nH]c2=O)ccc1Cl	-5.2	13.5	-1.7	-5.8	52.4*	-25.6	67.4*
O=C(CN1C(=O)/C(=C/c2ccccc2)SC1=S)N1CCN(CCc2ccccn2)CC1	-0.2	-2.0	-1.3	-3.0	15.8	16.6	.
O=C(NCc1ccc2[nH]c3c(c2c1)CCCC3)N1CCOCC1	0.8	1.9	3.5	2.4	49.2*	10.9	59.4*
CCC1=NNc2cccc3c(OC)ccc1c23	10.3	14.1	6.9	22.6	73.0*	36.4	26.6
N#CC1=C2N=C(N)c3ccccc3N2C2=C(C(=O)CCC2)C1c1ccc(Cl)cc1 (stereo not given)	7.4	4.2	-0.2	17.1	0.9	16.1	.
